Out of some 320,000 compounds screened, about 1,900 (0.59%) were called active. The full list was thinned out, with actives kept by preference. A number with no mark means an inactive call. Cut-off read from the data, not from the text of the source: active = inhibition mostly above about 10% (no sharp cut-off); inactive = mostly below about 6.7%.
Each compound was assayed against Protein LANA1 (Human herpesvirus 8 type P (isolate GK18)) (UniProt Q9QR71) (assay: blockers of LANA interaction with H2A/H2B – biochemical, FP readout, HTS, primary screen (AID 2629)). Details: cell-free LANA-H2A/H2B peptide, fluorescence polarization, hits give high values, concentration not given here.
Protein LANA1 (Human herpesvirus 8 type P (isolate GK18)), sequence (Q9QR71 whole entry, looked up): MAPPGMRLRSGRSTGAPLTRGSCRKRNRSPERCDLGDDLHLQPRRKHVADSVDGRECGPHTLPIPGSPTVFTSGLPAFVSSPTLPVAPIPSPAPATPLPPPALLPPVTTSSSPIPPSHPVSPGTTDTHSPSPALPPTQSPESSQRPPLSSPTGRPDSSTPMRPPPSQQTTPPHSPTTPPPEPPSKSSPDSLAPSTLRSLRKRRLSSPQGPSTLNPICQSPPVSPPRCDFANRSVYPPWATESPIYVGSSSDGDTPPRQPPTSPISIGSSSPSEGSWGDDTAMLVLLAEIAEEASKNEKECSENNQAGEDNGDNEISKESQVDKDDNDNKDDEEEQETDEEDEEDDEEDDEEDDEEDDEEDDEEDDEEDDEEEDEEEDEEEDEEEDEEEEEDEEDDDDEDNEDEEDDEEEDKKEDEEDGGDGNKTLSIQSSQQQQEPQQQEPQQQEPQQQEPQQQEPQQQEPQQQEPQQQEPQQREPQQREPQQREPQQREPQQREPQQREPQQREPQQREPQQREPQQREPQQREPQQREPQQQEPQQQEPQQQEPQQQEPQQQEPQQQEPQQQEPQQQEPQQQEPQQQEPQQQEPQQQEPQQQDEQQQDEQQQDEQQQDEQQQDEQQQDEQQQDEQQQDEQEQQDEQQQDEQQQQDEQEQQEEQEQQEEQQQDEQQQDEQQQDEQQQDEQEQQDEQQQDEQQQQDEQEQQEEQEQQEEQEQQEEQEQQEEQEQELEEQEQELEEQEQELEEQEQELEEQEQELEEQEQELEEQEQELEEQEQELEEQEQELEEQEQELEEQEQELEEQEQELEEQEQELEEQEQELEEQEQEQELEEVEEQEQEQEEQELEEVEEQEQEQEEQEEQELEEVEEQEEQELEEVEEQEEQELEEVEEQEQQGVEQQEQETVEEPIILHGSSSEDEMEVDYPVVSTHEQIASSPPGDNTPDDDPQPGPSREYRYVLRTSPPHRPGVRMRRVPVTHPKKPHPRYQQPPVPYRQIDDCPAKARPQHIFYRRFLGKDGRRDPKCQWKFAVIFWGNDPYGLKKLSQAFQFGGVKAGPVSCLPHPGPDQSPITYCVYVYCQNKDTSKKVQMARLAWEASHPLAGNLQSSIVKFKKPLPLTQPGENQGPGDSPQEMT

| Structure (SMILES) | inhibition |
| --- | --- |
| CN(C)S(=O)(=O)c1ccc(NC(=O)COC(=O)c2n[nH]c3ccccc23)cc1 | 15.3% (active) |
| CCc1nnc(NC(=O)[C@@H](NC(=O)c2cccc(C)c2)C(C)C)s1 | 1.78% |
| Cc1cc(C)cc(Oc2nc3c(C)cccn3c(=O)c2/C=C(\C#N)C(=O)NC2CCS(=O)(=O)C2)c1 (stereo not given) | 18.8% (active) |
| CCOc1cc(C(=O)OCC(=O)Nc2cccc(C)c2)ccc1OCC(=O)N1CCOCC1 | 25.3% (active) |
| Cn1c(C(=O)OC(C(=O)NC2CCCCC2)c2ccccn2)cc2sccc21 (stereo not given) | -2.12% |
| CCn1c(=O)c2ccccc2n(CC(=O)N2CCCc3ccccc32)c1=O | 0.719% |
| Cc1cc(Nc2ccc(Br)cc2)nc2ccccc12 | -0.269% |
| COc1ccc(C(=O)n2nc(C)c(Br)c2C)cc1OC | 2.73% |
| COc1ccc(C(=O)NC2CC2)cc1OC1CCN(C/C=C/c2ccccc2)CC1 | 5.63% |
| Cc1noc(C)c1S(=O)(=O)N(C)C[C@H]1Oc2ccc(NC(=O)C3CC3)cc2C(=O)N([C@H](C)CO)C[C@@H]1C | 3.05% |
| COc1ccc([N+](=O)[O-])cc1NC(=O)C(C)OC(=O)C1c2ccccc2Oc2ccccc21 (stereo not given) | 4.81% |
| Cc1cccn2c(CN(C)C3CCCc4ccccc43)c(C(=O)N3CCOCC3)nc12 (stereo not given) | 3.32% |
| O=C(Nc1cccc(-c2cscn2)c1)C1CCN(Cc2ccsc2)CC1 | 4.95% |
| O=C(Nc1cccnc1)c1ccc(Cl)c([N+](=O)[O-])c1 | -2.67% |
| CN(C(=O)c1cc2c(=O)n3ccccc3nc2s1)C1CCCCC1 | -5.4% |
| Cc1onc(-c2ccccc2Cl)c1C(=O)NCCn1ccc2ccccc21 | -5.8% |
| N#CCCn1ncc2ccccc21 | 4.72% |
| Cc1ccc(N(C(=O)Cc2cccs2)C2C=CS(=O)(=O)C2)cc1Cl (stereo not given) | 0.0691% |
| COC(=O)[C@@H](Cc1ccccc1)NC(=O)NCCc1ccccc1 | -0.105% |
| O=C(NC(CC(=O)N1CCN(c2ccccc2)CC1)c1ccccc1)c1ccccc1Cl (stereo not given) | 4.7% |
| O=C(/C=C/c1ccc(F)cc1)NC(=S)NNC(=O)c1cccnc1 | 1% |
| COC(=O)[C@H](C)[C@H]1C[C@]1(C)[C@H](NC(=O)OCc1ccccc1)c1ccccc1 | -3.43% |
| CSCC[C@H](NC(=O)N1CCn2c1nc1ccccc12)C(=O)NC1CCCCC1 | -4.45% |

| Structure (SMILES) | inhibition |
| --- | --- |
| CN(C)C(=O)Cn1c(=O)n(S(=O)(=O)c2ccccc2)c2ccccc21 | 14% (active) |
| COc1ccc([C@H]2[C@H](C(C)=O)N3N=Cc4ccccc4C3C23C(=O)OC(C)(C)OC3=O)cc1 (stereo not given in full) | 0.0257% |
| CC(C)(C)OC(=O)C[C@@H]1C/C=C\C[C@@H](CC(=O)N[C@H](CO)Cc2ccccc2)C(=O)NCCOC1=O | -192% |
| COCCCNC(=O)Cc1ccc(-n2c(C)nc3cccnc32)cc1 | -0.715% |
| O=C(NCC12CC3CC(C1)CC(CNC(=O)N1CCCC1)(C3)C2)N1CCCC1 | -3.32% |
| CCC(C)[C@H](NC(=O)N1c2ccccc2NC(=O)[C@@H]1C(C)C)C(=O)N[C@@H](Cc1ccccc1)C(=O)O (stereo not given in full) | 0.386% |
| COCc1ccc(C(=O)N2CCc3c([nH]c4ccccc34)C2c2ccccn2)s1 (stereo not given) | 183% (active) |
| CN(CC(=O)Nc1c(Cl)cccc1Cl)C(=O)c1ccncc1 | 111% (active) |
| Cc1ccc(S(=O)(=O)NC[C@H]2O[C@@H](n3cnc4c(N)ncnc43)[C@H](O)[C@@H]2O)s1 | -71.8% |
| COc1ccc(NC(=O)Nc2ccc3c(c2)C(=O)N([C@H](C)CO)C[C@H](C)[C@@H](CN(C)C(=O)Nc2ccc4c(c2)OCO4)O3)cc1 | 1.05% |
| CCOc1ncccc1C(=O)OCC(=O)NC1CC1 | -3.51% |
| CN(CC(=O)Nc1c(Cl)cccc1Cl)C(=O)CNC(=O)C1CCCCC1 | -5.68% |
| Cc1cccc(N2CC(C)Cn3c2nc2c3c(=O)n(CC(=O)OCc3ccccc3)c(=O)n2C)c1 (stereo not given) | 0.536% |
| Cc1c(C(C)CCCO)oc(=O)c2c1Oc1c(C)c(C(C)C[C@@H](C)O)oc(=O)c1C2 (stereo not given in full) | -3.56% |
| O=C(CP(=O)(c1ccccc1)c1ccccc1)N1CCOCC1 | 14.6% (active) |
| CCOC(=O)N1CCN(CC(=O)Nc2cc(C)nn2-c2nc3ccccc3s2)CC1 | 16.1% (active) |
| Cc1ccccc1CN1C(=O)c2ccccc2Sc2ccc(C(=O)NCCCN3CCOCC3)cc21 | 19.6% (active) |
| CCc1cccc(NC(=O)CCCN2C(=O)C(c3ccccc3)Oc3cccnc32)c1 (stereo not given) | 3.46% |
| CC(C)Oc1ccc(Oc2ccc(C(F)(F)F)cn2)cc1 | 0.437% |
| O=C(Nc1ccc(Br)cc1)C1CCC(=O)N1Cc1ccccc1Cl (stereo not given) | 1.59% |
| COc1cc(NC(=O)c2[nH]cnc2C(N)=O)cc(C(=O)Nc2cccc(C(F)(F)F)c2)c1 | -1.33% |
| CC(C)(C)C1CCC(OC(=O)CCC(=O)Nc2ccccc2)CC1 (stereo not given) | -3.13% |
| C[C@H](CO)N1C[C@H](C)[C@H](CN(C)C(=O)Nc2ccc(C(F)(F)F)cc2)Oc2c(NC(=O)c3ccncc3)cccc2C1=O | 0.195% |

| Structure (SMILES) | inhibition |
| --- | --- |
| COc1ccc(Cc2cc(-c3ccc(F)cc3)n[nH]c2=O)cc1 | -1.23% |
| CC1CCCN(S(=O)(=O)c2ccc(-c3ccc(=O)[nH]n3)o2)C1 (stereo not given) | 5.98% |
| COc1ccc(S(=O)(=O)Nc2cccnc2)c(Cl)c1Cl | 12.6% (active) |
| COc1c(Br)cc2c(C)c(C(=O)N3CCOCC3)oc2c1Br | -7.01% |
| CC(=O)Nc1ccc(S(=O)(=O)NC2(C(F)(F)F)C(=O)Nc3c2c(=O)[nH]c(=O)n3Cc2ccccc2)cc1 (stereo not given) | -2.71% |
| Cc1cccn2c(=O)c3cc(C(=O)NC4CCCCC4)sc3nc12 | 32.6% (active) |
| CSCCC(NS(=O)(=O)c1ccc(C)cc1)C(=O)N1CCCC1 (stereo not given) | 10.1% (active) |
| C/C(CC(=O)Nc1cccc(F)c1)=N\NC(=O)C(=O)NC1CCCCC1 | 15.3% (active) |
| Cc1ccc(NC(=O)c2sc3nc(N)c(C#N)cc3c2N)cc1 | 14.6% (active) |
| COC(=O)c1ccc(S(=O)(=O)N2CCC(c3nc4ccccc4o3)CC2)cc1 | 1.89% |
| COc1cccc(N2CC(C(=O)Nc3c(C)cccc3C)CC2=O)c1 (stereo not given) | -1.43% |
| Cn1c(SCC(=O)OC2CCCCC2)nnc1-c1ccc(S(=O)(=O)N2CCCC2)cc1 | 5.59% |
| FC(F)Oc1ccccc1C1CC(c2ccc(Br)s2)Nc2ncnn21 (stereo not given) | 2.23% |
| COc1ccc(/C=C(/NC(=O)c2ccco2)C(=O)Nc2ccc(C(C)=O)cc2)cc1 | 3.73% |
| O=S(=O)(Nc1ccccc1N1CCOCC1)c1ccc(Cl)s1 | 4.05% |
| CCN(CC)CCCNC(=S)N(CCO)Cc1cc2cc3c(cc2[nH]c1=O)OCO3 | -0.647% |
| O=C(CN1CCCC1)Nc1sc2c(c1C(=O)Nc1ccccc1)CCCC2 | -9.6% |
| Cc1cc(C)n(CCNC(=O)CC2C(=O)NCCN2Cc2ccc(C)o2)n1 (stereo not given) | 4.74% |
| Cc1ccc(NC(=O)CSCC(=O)Nc2sccc2C#N)cc1 | 1.52% |
| CC(=O)Nc1cccc(NC(=O)c2c(-c3ccccc3)noc2C)c1 | 18.3% (active) |
| Cc1cc(C=O)c(C)n1-c1ccc(NC2CCCCC2)c([N+](=O)[O-])c1 | 5.17% |
| COc1ccc(C)cc1NC(=O)CNCc1cccs1 | 0.209% |
| O=C(COc1nc2ccccc2nc1N1CCOCC1)NCC(F)(F)F | 0.0185% |

| Structure (SMILES) | inhibition |
| --- | --- |
| O=C1CN(c2nc(-c3ccccc3)c3cc(Br)ccc3n2)c2ccccc2N1 | -7.77% |
| CC1(C(=O)O)CCC(C(=O)Nc2ccc(Cl)c(Cl)c2)C1(C)C (stereo not given) | -7.06% |
| CCN1CCN(C2CCCCC2NS(=O)(=O)c2ccc(Cl)cc2)CC1 (stereo not given) | 16.2% (active) |
| COc1ccc(C(=O)COC(=O)C(O)c2ccccc2)c(OC)c1 (stereo not given) | -6.19% |
| CCOc1ccc(CCNC(=O)COC(=O)C2CCN(c3ccc(C(F)(F)F)cn3)CC2)cc1OCC | 2.54% |
| CCC1=Nc2cc(C(=O)NCCCN3CCOCC3)ccc2Sc2ccc(Br)cc21 | 3.58% |
| O=C(/C=C/c1ccc([N+](=O)[O-])cc1)NCCSCc1ccco1 | 5.42% |
| O=C(c1ccc2c(c1)OCO2)N1CCOCC1 | -0.497% |
| Cc1cc(C)c(C)c(S(=O)(=O)Nc2cccnc2)c1C | -0.825% |
| O=S(=O)(NC1CCCCC1)c1ccc(F)c2ccccc12 | -1.01% |
| O=C(c1cn2ccccc2n1)N1CCc2c([nH]c3ccccc23)C1c1ccccn1 (stereo not given) | 2.75% |
| COc1cc(NC(=O)COC(=O)c2cnc(C)cn2)c(C)cc1[N+](=O)[O-] | 0.629% |
| NC(=O)COC(=O)c1sc2cc(F)ccc2c1Cl | 0.759% |
| COc1ccc(C2C(C(C)=O)=C(O)C(=O)N2Cc2cccnc2)cc1 (stereo not given) | 0.519% |
| CCOC(=O)c1cc2cc3ccccc3cc2oc1=O | 16.8% (active) |
| CCc1ccc2nc3sc(C(=O)Nc4nnc(CC)s4)c(N)c3cc2c1 | -1.19% |
| Cc1cccnc1NC(=O)Cn1c(=O)oc2ccccc21 | 10.8% |
| CC1=NN(C(=O)c2ccccc2Br)C(O)(c2cccnc2)C1 (stereo not given) | -0.482% |
| O=C(C1CCN(S(=O)(=O)Cc2ccccc2)CC1)N1CCCc2ccccc21 | 1.2% |
| Cc1ccc(N/C(N)=N/c2nc(C(F)(F)F)cc(C(F)(F)F)n2)cc1 | 1.07% |
| CCN(C(=O)COC(=O)c1ccccc1O)c1cccc2ccccc12 | 4.86% |
